The sample as a whole holds a higher share of hits than the screen did.
HIV RNase H inh-1 = inhibitors of HIV-1 reverse transcriptase RNase H | P04585 | RT-RNase H RNA/DNA duplex cleavage, fluorescence | inhibition, % at 10 µM | 65,000 tested, 1.9% active; in the data active means inhibition above about 50%
RmlCD inh mix = inhibitors of RmlC and RmlD coupled enzymes; RmlC/RmlD coupled enzyme inhibition, 384-well mixture HTS; AID 1532; 110,000 tested, 0.39% active; inhibition, % at 5.5 µM; in the data active means inhibition above about 30%, passing the limit was not always enough; inconclusive means no clear call, values can overlap the other calls
HIV RNase H inh-2 = confirmation of HIV-1 reverse transcriptase RNase H inhibitors. Recombinant RT RNase H, fluorescent RNA/DNA duplex cleavage. inhibition, % at 10 µM. 1,000 tested, 39% active. shares compounds with HIV RNase H inh-1. AID 651; in the data active means inhibition above about 48%; inconclusive means no clear call, values can overlap the other calls
Active calls of the source: *; ? = inconclusive; / = no result shown.

SMILES	HIV RNase H inh-1	RmlCD inh mix	others
COCCNc1cc(C)nc2c(-c3ccccc3OC)c(C)nn12	-8.0	-1.1
Cc1ccc(-c2cc(-c3ccccc3)[nH]c(=S)c2C#N)cc1	/	0.1
Cn1ccnc1Sc1nc2ccccc2nc1NS(=O)(=O)c1ccccc1	4.0	-4.5
O=C(CSc1nnnn1-c1ccc2c(c1)OCCO2)N1CCc2ccccc21	1.0	7.2
Cc1cccc(CN(CC(=O)N/N=C/c2cccs2)S(=O)(=O)c2ccc(Cl)cc2)c1	/	-12.1
CCC(C)c1nc2ccsc2c(N2CCOC2=O)c1-c1ccccc1 (configuration not stated)	/	-32.9
Cc1c2c(nc3ccccc13)OCC2	/	6.2
COCCNC(=O)CSc1nc2cc(OC)c(OC)cc2c(=O)n1Cc1ccco1	-19.0	6.0
Cc1nnc(N(C)C(=O)c2cccnc2)s1	-6.2	12.6
Cc1c(NC(=O)c2ccc3c(c2)OCO3)cccc1-c1nc2ccccc2o1	3.5	-2.2
COc1ccc(OC)c(S(=O)(=O)Nc2ccc(Oc3ccccc3)cc2)c1	/	5.1
N=c1c(C(=O)NCc2ccccc2)cc2c(=O)n3ccccc3nc2n1CCCN1CCOCC1	-11.4	/
N#Cc1c(NC(=O)CN2CCN(S(=O)(=O)c3ccc4c(c3)OCCO4)CC2)sc2c1CCC2	70.0*	-12.0	HIV RNase H inh-2=77.9*
CNc1oc(-c2ccc(Cl)cc2)nc1P(=O)(c1ccccc1)c1ccccc1	/	-7.0
O=C(Nc1ccc(N2CCCCC2)c(C(=O)O)c1)c1ccco1	-14.9	4.7
CC(C)Cc1cc(C(=O)Nc2sc3c(c2C#N)CCCC3)no1	65.1*	10.2	HIV RNase H inh-2=68.3*
CCOc1cc2[nH]c(=O)n(CC3CCC(C(=O)NCCCOC)CC3)c(=O)c2cc1OCC (configuration not stated)	0.2	-5.6
CCCCc1cc(=O)oc2cc(C)cc(OCC(=O)O)c12	-1.9	24.6
COc1ccc(C2=NOC(c3nnc(-c4ccccc4)o3)C2)cc1 (configuration not stated)	/	-14.7
Cc1ccc(-n2c(SCC(=O)Nc3ccc4c(c3)OCO4)nnc2-c2cccs2)cc1	65.1*	5.0	HIV RNase H inh-2=29.5
CCOc1ccccc1N1CSC2=C(C#N)C(c3c(OC)ccc4ccccc34)CC(=O)N2C1 (configuration not stated)	72.8*	-2.7	HIV RNase H inh-2=64.3*
Cc1cccc2sc(NC(=O)C3c4ccccc4Oc4ccccc43)nc12	/	12.5
CCOC(=O)CSC1=C(C#N)C(c2ccc(C)cc2)C2=C(CCCC2=O)N1 (configuration not stated)	-3.6	3.3
O=C(NC1CCCCC1)c1sc(=S)n2c1[nH]c(=O)c1ccccc12	74.0*	11.5	HIV RNase H inh-2=58.5*
COc1ccc(OC)c2sc(N3CCN(c4ccccc4)CC3)nc12	75.1*	4.6	HIV RNase H inh-2=42.8
SMILES	HIV RNase H inh-1	RmlCD inh mix	others
COc1cc(OC)c(C2CC(=O)N3CN(c4ccc(C)cc4)CSC3=C2C#N)cc1OC (configuration not stated)	29.8	/
CCOC(=O)CN1C(=O)N[C@@H](CCc2ccccc2)[C@H](C(C)=O)[C@H]1C	/	7.0
COc1ccc(OC)c(S(=O)(=O)Nc2ccc(O)c(Sc3ncn[nH]3)c2)c1	93.8*	5.2	HIV RNase H inh-2=60.1*
CCOC(=O)N1CCc2c(sc3c2C(=O)NC(c2ccc(-c4ccc(Cl)cc4)o2)N3)C1 (configuration not stated)	73.5*	/	HIV RNase H inh-2=97.1*
COc1ccc(-c2oc3ccc(-c4cc(OC)c(OC)c(OC)c4)cc3c2-c2ccc(OC)cc2)cc1	/	-56.1
COc1cc(C(c2sc3nc(C)nn3c2O)N2CCc3ccccc3C2)cc(OC)c1OC (configuration not stated)	23.9	-6.7
COc1ccc(C2/C=C\CN(C(=O)c3ccc(C)cc3)[C@H](Cc3ccccc3)C(=O)N2Cc2ccc(F)cc2)cc1 (some centres not stated)	/	1.5
Cc1cccc(Nc2n[nH]c(=S)s2)c1C	77.4*	7.9	HIV RNase H inh-2=85.2*
COc1cccc(OCc2nc3c4cnn(-c5ccccc5)c4ncn3n2)c1	49.0	3.4
CCn1c2ccccc2c2nc3cc(S(=O)(=O)N4CCOCC4)ccc3nc21	98.3*	/	HIV RNase H inh-2=52.1*
O=C(c1cc(-c2ccc(Cl)cc2Cl)on1)N1CCN(C(=O)c2ccco2)CC1	/	1.1
Cc1ccc(OCC(=O)Nc2ccc(O)c(-c3nc4ccccc4o3)c2)cc1	70.2*	/	HIV RNase H inh-2=26.4
COc1ccccc1OCc1nnc(SCC(=O)NCc2ccco2)n1Cc1ccco1	65.5*	-15.4	HIV RNase H inh-2=20.4
Nc1ncncc1-c1ccc([N+](=O)[O-])cc1	/	2.0
O=C(NCC1CCN(c2ccc(S(=O)(=O)N3CCOCC3)cc2)CC1)c1ccc(Cl)cc1	/	6.6
CCOC(=O)CSC1=C(C#N)C(c2ccc(F)cc2)C(C(C)=O)=C(C)N1 (configuration not stated)	73.0*	-12.4	HIV RNase H inh-2=13.6
Cc1ccc(-c2ccc(=O)n(CC(=O)N3CCN(c4cccc(C)c4)C(C)C3)n2)cc1 (configuration not stated)	-22.6	-1.8
C=CCN1C=CC(=O)CC1	/	-3.3
CC(=O)Oc1ccc(N2C(=O)C3C(C2=O)C2(C)C=CC3(C)O2)cc1 (configuration not stated)	55.7*	-9.5	HIV RNase H inh-2=43.1
Cc1ccc(C(=O)CSc2nc3cc(S(=O)(=O)N4CCOCC4)ccc3o2)cc1	72.4*	4.2	HIV RNase H inh-2=22.6
COC(=O)c1sc2nc(-c3ccco3)ccc2c1N	79.2*	-19.8	HIV RNase H inh-2=33.8
CCCCC[C@H](O)/C=C/[C@H]1C=CC(=O)[C@@H]1C/C=C\CCCC(=O)O	77.2*	57.4	HIV RNase H inh-2=66.9*
CN1Cc2cc(C(=O)c3cc(Cl)cc(CSc4ncccn4)c3O)cnc2NC1=O	59.2*	-1.5
Cc1ccc(C(=O)Nc2nc(-c3cccnc3)cs2)o1	/	-10.3
O=C(CN1C(=O)c2ccccc2C1=O)Nc1ccc(-c2nc3ccccc3o2)cc1	66.3*	11.2	HIV RNase H inh-2=0.7
SMILES	HIV RNase H inh-1	RmlCD inh mix	others
COc1ccc(S(=O)(=O)Nc2cc(C)nn2-c2ccccc2)cc1	/	13.9
COc1ccc(C2C(C#N)=C(N)N3C(=C2C#N)Sc2ccccc23)cc1 (configuration not stated)	86.6*	-11.9	HIV RNase H inh-2=60.4*
Cc1ccc(S(=O)(=O)CCC(=O)N2CCN(c3ccc(Cl)cc3)CC2)cc1	/	-7.4
COc1ccc(C(=O)c2ccc(CC#N)s2)cc1	/	1.6
CCN1CC(CCN2CCOCC2)C(c2ccccc2)(c2ccccc2)C1=O (configuration not stated)	/	-10.5
Cc1nc(NC(=O)/C=C/c2ccccc2)sc1C(=O)Nc1ccc(Cl)cc1	/	-14.7
COc1cccc(OC)c1-c1nn2c(-c3cc(-c4ccccc4)n[nH]3)nnc2s1	89.1*	-5.5	HIV RNase H inh-2=65.7*
NS(=O)(=O)c1ccc(S(=O)(=O)N2CCCC2)cc1	/	7.2
Cc1cc2nc(-c3ccc(SCC(=O)N4CCN(C(=O)c5ccco5)CC4)nc3)[nH]c2cc1C	74.0*	32.1	HIV RNase H inh-2=45.0
Oc1ccc(Nc2nc(-c3ccc4ccccc4c3)cs2)cc1	/	95.0
O=C(c1cc(-c2cccs2)on1)N1CCN(c2ccccc2)CC1	56.9*	/
COc1ccccc1NC(=O)c1sc2ncn(Cc3ccc(C)cc3)c(=O)c2c1C	/	36.5
O=C(Nc1ccc(-c2nc3ccccc3o2)cc1)c1ccc2c(c1)OCO2	26.9	-73.1
COC(=O)CSc1ncnc2c1sc1nc(-c3ccco3)c3c(c12)CC(C)(C)OC3	60.5*	/	HIV RNase H inh-2=43.4
Cc1c(Cc2ccccc2)sc(N)c1C(N)=O	81.7*	6.6	HIV RNase H inh-2=?
COc1ccc(S(=O)(=O)N(CC(=O)NCC2CCCO2)c2ccc(F)cc2)cc1OC (configuration not stated)	/	-6.2
Cc1ccc(-c2nnc(N3CCCCC3)c3ccccc23)cc1S(=O)(=O)N1CCN(C)CC1	-12.3	12.8
CC(=O)Oc1ccc(N2C(=O)C3C4C=CC(CO)(O4)C3C2=O)cc1 (configuration not stated)	/	22.8
COc1ccc(-c2cc(C(=O)Nc3cc(OC)cc(C(=O)Nc4cccc(C(F)(F)F)c4)c3)[nH]n2)cc1	/	5.2

Screening results: PubChem, several laboratories
